This note sets out measurements from the supplement of paper PMC6555819.

Test in all cases: PBM binding z-score (relative to random genomic background probes); higher = stronger binding; sequences stand for … in GC…GCGATTGACAGCGTAGAATGAAGG
Assay [1] relates to LXRa homodimer (NR concentration 270 nM). In short, it runs like this: (§1)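 Custom Agilent 4×180K protein-binding microarrays carried double-stranded probes. Their 34-nt variable regions held direct-repeat seeds, single-nucleotide variants, half-site ablations and random human genomic background sequences. Arrays were incubated 1 h with ligand-free nuclear receptor dimers in PBS pH 7.4, 2% milk, 0.02% Triton X-100, 1 mM DTT, 0.2 mg/mL BSA and 0.4 mg/ml salmon testes DNA. Antibodies against each partner (one per run) detected binding, and scanned fluorescence was regression-normalized. Binding z-scores use random background probes as reference.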

Assay [2] relates to LXRb homodimer (NR concentration 270 nM). The procedure, abridged: as §1
For assay [3], the system named is PPARg:RXRa (NR concentration 180 nM, RXRa partner concentration 90 nM). The procedure, abridged: as §1
The subject of assay [4] is PPARg:RXRa 270nM:90nM, anti-RXR (NR concentration 270 nM, RXRa partner concentration 90 nM). In short, it runs like this: as §1
In assay [5] the test system is PPARg:RXRa 30nM:10nM, anti-RXR (NR concentration 30 nM, RXRa partner concentration 10 nM). The procedure, abridged:
as §1

For assay [6], the system named is PPARg:RXRa 90nM:30nM, anti-RXR (NR concentration 90 nM, RXRa partner concentration 30 nM). In short, it runs like this: as §1
Assay [7] has as its system PPARg:RXRa DBDmut IVT, anti-RXR (DBD mutation: RXRa K156A/R161A, NR concentration 270 nM, RXRa partner concentration 90 nM). In short, it runs like this:
as §1

Assay [8] has as its system PPARg:RXRa IVT, anti-PPARg (NR concentration 270 nM, RXRa partner concentration 90 nM). In short, it runs like this:
as §1

The test system of assay [9] is PPARg DBDmut:RXRa IVT, anti-PPARg (DBD mutation: PPARg1 K132A/R137A, NR concentration 270 nM, RXRa partner concentration 90 nM). In short, it runs like this:
as §1

The test system of assay [10] is PPARg DBDmut IVT, anti-PPARg (DBD mutation: PPARg1 K132A/R137A, NR concentration 270 nM). In short, it runs like this: as §1
Assay [11] relates to PPARg homodimer (NR concentration 180 nM). In short, it runs like this:
as §1

For assay [12], the system named is PXR homodimer (NR concentration 270 nM). In short, it runs like this: as §1
The subject of assay [13] is RARa:RXR (NR concentration 270 nM, RXRa partner concentration 90 nM). The procedure, abridged: as §1
Assay [14] concerns RARa homodimer (NR concentration 270 nM). The procedure, abridged: as §1
The subject of assay [15] is RARb:RXRa (NR concentration 270 nM, RXRa partner concentration 90 nM). In short, it runs like this:
as §1

For assay [16], the system named is RARb homodimer (NR concentration 270 nM). In short, it runs like this: as §1
Assay [17] deals with PXR:RXRa (NR concentration 270 nM, RXRa partner concentration 90 nM). The procedure, abridged:
as §1

Regarding CAAACCAGGTCAAAGGTCAAAGTCGAGCCAACCA, the PBM binding z-score came out at 5.78 in assay [1]; 3.31 in assay [2]; 13.2 in assay [3]; 10.7 in assay [4]; 11.3 in assay [5]; 12 in assay [6]. Also, the PBM binding z-score in assay [7] was determined as 6.71; in [8], 7.43; in assay [9], 2.48; in assay [10] it was 1.06; in [11], 4.04; in [12], 2.11. The PBM binding z-score is 9.04 in assay [13], 3.33 in assay [14], 5.8 in [15] and 5.45 in assay [16].
As to TATACAGGGTCAAAGGTCAGAGTACGAATGTCGA, the PBM binding z-score turned out to be 4.72 in assay [1]; 3.86 in assay [2]; 9.79 in assay [4]; 9.88 in assay [5]; 10.9 in assay [6]; 3.73 in assay [7]. Besides, the PBM binding z-score in assay [8] was found to be 6.32; in assay [9] it was 2.47; in assay [10] it was 1.85; in assay [11], 2.64; in assay [12], 1.68; in [14], 2.73. Further, in [16], the PBM binding z-score is 5.41.
In the case of CGTCAAAGGTCATAGGAGGTCAGTGAAGACAGAT, the PBM binding z-score in [1] came out at 6.84; in [2] it was 3.02; in assay [3] it was 8.97; in [4], 8.33; in [5] it was 5.97; in [6], 7.99. Further, the PBM binding z-score in assay [7] amounted to 4.36; in [8], 6.23; in [9], 1.59; in [10] it was 3.77; in [11] it was 5.41; in assay [12], 4.17. The figures for the PBM binding z-score in [14] and in assay [16] were 3.82 and 5.95, respectively.
For the sequence TGTCAAAGTTCAAAGGTCACGTAAGTATCCACAC, the PBM binding z-score in assay [1] came to 7.63; in assay [2], 3.24; in assay [4], 9.52; in assay [5] it was 7.66; in [6], 10.2; in [7], 1.46. The PBM binding z-score worked out at 6.64 in [8]; 4.45 in assay [9]; 3.14 in assay [10]; 6.73 in [11]; 5.82 in [12]; 5.52 in assay [14]. In addition, the PBM binding z-score in assay [16] was 5.93.
Turning to CGTCTAAGGTCATAGGAGGTCAGTGAAGACAGAT, the PBM binding z-score in [1] stood at 5.68; in assay [2], 1.55; in [3] it was 6.42; in assay [4], 6.7; in assay [5], 3.31; in assay [6], 5.55. Besides, the PBM binding z-score was 3.95 in assay [7]; 4.85 in [8]; 1.68 in assay [9]; 1.09 in [10]; 6.3 in assay [11]; 6.55 in assay [12]. For the same sequence, the PBM binding z-score in assay [14] was 3.85; in assay [15], 5.66; in [16], 5.47.
Take TCTCGGAGGTCACGAAAGGTCAGAGCTCGACATC: the PBM binding z-score is 6.78 in [1]; 2.06 in [2]; 8.27 in assay [3]; 7.76 in assay [4]; 5.31 in [5]; 7.09 in assay [6]. Besides, the PBM binding z-score in assay [7] came to 4.43; in assay [8] it was 6.3; in assay [9] it was 1.39; in assay [10], 2.35; in assay [11] it was 6.9; in [12], 3.6. In addition, the values for the PBM binding z-score in [14] and in [16] were 5.11 and 6.12, respectively.
Take TCTAGTAGGTCAAAGGTCACACACTCGAAATGCG: the PBM binding z-score worked out at 5.52 in assay [1]; 2.6 in assay [2]; 11.6 in assay [4]; 13 in assay [5]; 14.2 in assay [6]; 8.19 in assay [7]. In addition, the PBM binding z-score is 9.26 in assay [8]; 6.06 in assay [9]; 3.11 in assay [10]; 7.45 in assay [11]; 2.56 in assay [12]; 5.05 in [14]. This sequence also came in with a PBM binding z-score in [16] of 5.5.
As to CGTTCAAGGTCAAAGGTCAGTGAAGAGATGACGG, the PBM binding z-score in [1] turned out to be 4.39; in [2], 2.52; in [4], 9.86; in assay [5], 11.2; in assay [6], 11.5; in assay [7], 5.39. Besides, the PBM binding z-score in assay [8] was 6.57; in assay [9], 2.57; in assay [10] it was 1.79; in [11], 6.36; in assay [17], 7.19; in assay [12], 3.57. For the same sequence, the PBM binding z-score in [13] came to 8.99; in assay [14], 5.48; in assay [15], 5.89; in [16] it was 5.42.
